# Measurements: PubChem BioAssay (NCI)
# About 83,000 compounds went through this panel and 20% of them were active in at least one assay; those are over-represented in the sample as a whole.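 Results are percent growth after 48 hours of single-concentration exposure. 100 means growth as in untreated cells, lower positive values show inhibition; negative values down to -100 show cell death.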 Unmarked numbers belong to inactive results. Active and inactive are the calls of the source. How the source made its calls: active means growth percent below 10; inactive means the rest.
# How the values were obtained:
# Assay in all cases: NCI-60 one-dose screen, 48 h (100 = growth as untreated, 0 = no growth, -100 = all killed)
# Settings in all cases: 10 µM unless noted
# HCT-15 colon = test system: HCT-15 colon
# HT29 colon = test system: HT29 colon
# SNB-75 CNS = test system: SNB-75 CNS
# SNB-19 CNS = test system: SNB-19 CNS
# U251 CNS = test system: U251 CNS
# PC-3 prostate = test system: PC-3 prostate
# SK-MEL-5 melanoma = test system: SK-MEL-5 melanoma
# UACC-62 melanoma = test system: UACC-62 melanoma
# LOX IMVI melanoma = test system: LOX IMVI melanoma
# SK-MEL-28 melanoma = test system: SK-MEL-28 melanoma
Compound,growth (HCT-15 colon),growth (HT29 colon),growth (SNB-75 CNS),growth (SNB-19 CNS),growth (U251 CNS),growth (PC-3 prostate),growth (SK-MEL-5 melanoma),growth (UACC-62 melanoma),growth (LOX IMVI melanoma),growth (SK-MEL-28 melanoma)
C#CC(=O)Nc1cccc(Nc2nc3c(c(NCc4ccccc4)n2)CCCC3)c1,-64.8% (active),-29.1% (active),-29.3% (active),-79.4% (active),-86.8% (active),-66.2% (active),-89.2% (active),-77.9% (active),-87.2% (active),-84.6% (active)
CO[C@@H]1[C@H](N(C)C(=O)c2ccccc2)C[C@@H]2O[C@]1(C)n1c3ccccc3c3c4c(c5c6ccccc6n2c5c31)C(=O)NC4=O,25%,42.8%,-14.8% (active),63.6%,44.3%,26.3%,40%,34.1%,31.4%,83.1%
C[C@H]1[C@H](C)CC[C@]2(CO)CC[C@]3(C)C(=CC[C@@H]4[C@@]5(C)CCCNC(C)(C)[C@@H]5CC[C@]43C)[C@H]12,6.84% (active),-75.4% (active),9.21% (active),-64.9% (active),-83.3% (active),-43.2% (active),22.5%,-72.3% (active),-94.9% (active),-84.9% (active)
CCOc1ccc(/C=N/Nc2cc(C)nc3ccc(Cl)cc23)cc1,-0.545% (active),26.9%,101%,76.1%,8.99% (active),71.2%,66.2%,68.2%,-85.6% (active),28.2%
Fc1ccccc1CSc1ncnc2nc[nH]c12,114%,107%,105%,94.3%,106%,105%,105%,94.2%,96.4%,112%
COc1cc2nc(Cc3ccc(C)cc3)[nH]c(=O)c2cc1OC,104%,107%,95.6%,97.9%,117%,101%,109%,95.1%,105%,96.6%
O=c1[nH]nc(-c2ccc(Cl)cc2)cc1Cc1cccc([N+](=O)[O-])c1,105%,116%,110%,88.5%,92.1%,91.1%,79.3%,74.3%,93.5%,109%
COc1ccc(/C=N/C2=C(C#N)C(c3ccccc3[N+](=O)[O-])c3ccc4ccccc4c3O2)cc1 (stereo not given),75.3%,112%,61.3%,96.6%,101%,71.7%,81.9%,81.1%,90.3%,113%
COc1ccc(C2=NN(C(C)=O)C(c3cn(Cc4ccc(Cl)cc4)c4ccccc34)C2)cc1 (stereo not given),81.6%,90.1%,79.2%,76%,84.5%,59.9%,85.6%,66.6%,89.3%,94%
CCCc1cc2c(cc1Br)OCO2,101%,100%,99.9%,106%,100%,85.7%,99.6%,101%,95.2%,105%
N#Cc1c(Nc2ccccc2)nn2cc(-c3nc4ccccc4s3)c(N)nc12,71%,81.8%,55.9%,76.5%,84.2%,73.4%,67.6%,66.8%,67.9%,68.7%
CC1CCN(C(=O)OCc2nc3nc(Cl)nc(N4CCOCC4)c3[nH]2)CC1,-12.2% (active),-66.8% (active),14.8%,60.3%,-89.2% (active),-59.2% (active),-27.3% (active),-94.1% (active),-86.4% (active),-86.4% (active)
COc1ccc(/C(=C\c2ccccc2)C(=O)O)cc1OC,102%,103%,81.6%,95.7%,99.6%,96.9%,93%,93%,95.3%,106%
O=C1Nc2cc(-c3ccncc3)ccc2/C1=C/c1ccc[nH]1,72.3%,88.8%,89.3%,97%,91.7%,88.1%,77.9%,111%,98.8%,69.6%
Clc1nc(Nc2ccccc2)nc(Nc2ccccc2)n1,100%,116%,105%,104%,110%,99.5%,99.8%,96.3%,94.1%,112%
O=C(Nc1nc2ccc(C(=O)N3CCN(c4ccc(Cl)c(Cl)c4)CC3)cc2s1)c1ccc(NCCc2ccccc2)c([N+](=O)[O-])c1,98.3%,100%,98.1%,100%,102%,92.4%,87.9%,78.1%,98.3%,105%
COc1ccc(C(O)c2cc3c(N)c(C(=O)Nc4ccc(Cl)cc4)sc3nc2C)cc1 (stereo not given),12.3%,-6.54% (active),-22.5% (active),37.2%,20.2%,21.4%,15.4%,17.3%,29.2%,59.6%
CC(=O)c1c(C)[nH]c(-c2nc3ccc(N4CCN(C)CC4)cc3[nH]2)c1-c1ccccc1,14.9%,14.5%,-10.6% (active),33.2%,44.7%,32%,11.8%,14.3%,6.13% (active),47.3%
Cn1ncc2c(Nc3ccccc3Cl)nc(Cl)nc21,98.4%,96.2%,78.6%,114%,112%,109%,107%,87.1%,104%,119%
CCN1C(=O)N(CC)C2C1NN=c1s/c(=C3\C(=O)Nc4ccccc43)c(=O)n12 (stereo not given),26.8%,5.74% (active),-13.6% (active),36.5%,31.4%,22.6%,19.5%,30.9%,42.2%,53%
Cc1c2c(cc[n+]1Cc1ccccc1)c1ccc(OCc3ccccc3)cc1n2Cc1ccccc1,39.2%,-48.7% (active),-18% (active),-13.3% (active),-80.2% (active),-44.8% (active),-99.4% (active),-87.1% (active),-93.2% (active),-56.5% (active)
Clc1cc(Cl)cc(N2N=C(c3cccc(Nc4ccncc4)c3)CC2c2ccc3c(c2)OCO3)c1 (stereo not given),-66.7% (active),0.164% (active),67.5%,81.9%,-43.6% (active),28.7%,58.9%,97.6%,-84.3% (active),-82.4% (active)
COc1ccc(C(=O)c2cc3c(N)c(C(=O)Nc4ccc(Cl)cc4)sc3nc2C)cc1,55.9%,54.2%,4.28% (active),67%,61.7%,78.7%,85.2%,78.6%,82.6%,82.6%
NC(=O)c1ncn(C2OC(CO)C(O)C2O)n1 (stereo not given),89.3%,73.3%,80.6%,104%,99.7%,85.2%,99.1%,104%,90.3%,106%
Cc1ccccc1CNc1ccc(N2CCOCC2)cc1,101%,105%,92.7%,101%,100%,99.6%,99.5%,94.8%,102%,99.8%
O=C(Nc1ccc2ncnc(Nc3ccc(Oc4cccc(F)c4)c(Cl)c3)c2c1)c1ccc(CNCCO)cc1,22.8%,-69.2% (active),65.1%,58.8%,-34% (active),27.7%,73.7%,106%,-76.2% (active),-44.9% (active)
